# A selection: hits, their analogues and other compounds. The true share with any hit is near 2.3%.
# USP1 inh: USP1/UAF1 (human) deubiquitinase inhibition | O94782 | Potency, µM (top dose mostly 57.1 µM), actives largely listed as inhibitors | 0.23% of 390,000 active | recombinant USP1/UAF1, Ub-Rhodamine cleavage fluorescence; also: nearly all actives have a fitted effect of over 60% in size
#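 High-throughput fluorogenic screen: 1nM USP1/UAF1 complex, Ub-Rho substrate 150nM final, 50mM HEPES pH 7.8 with 0.5mM EDTA, 0.1 mg/ml BSA, 1mM TCEP and 0.01% Tween-20.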
# Tau FP inhib: inhibitors of human tau fibril formation. P10636. K18 P301L tau heparin fibrillization, Alexa594 FP, 6 h. Potency, µM (titrated, usually from 57.7 µM), most hits filed as inhibitors. 0.39% of 280,000 active. AID 1468; also: nearly all actives have a fitted effect of over 55% in size
# Target sequence (P10636 561-689 P618L limits assumed): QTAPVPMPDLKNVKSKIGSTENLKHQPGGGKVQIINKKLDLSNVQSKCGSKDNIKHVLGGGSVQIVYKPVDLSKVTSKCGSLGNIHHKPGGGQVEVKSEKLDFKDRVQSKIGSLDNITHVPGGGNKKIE
#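 Compound effects on tau fibrillization are measured by Alexa 594 fluorescence polarization (ex 555, em 632 nm). K18 P301L tau is used at 15 uM with 0.24 uM labeled tracer, and 20 uM heparin induces aggregation over 6 hr at 37 C.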
# Tau ThT inhib: inhibitors of human tau fibril formation, thioflavin T binding; P10636; recombinant tau K18 P301L, heparin-induced fibrillization, ThT fluorescence; 2.1% of 270,000 active; Potency, µM (highest dose often 57.4 µM), actives largely listed as inhibitors; also: nearly all actives have a fitted effect of over 55% in size
#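 ThT emission at 510 nm, taken 1 hr after adding 30 uM dye, quantifies aggregates formed when 20 uM heparin acts on human tau K18 P301L for 6 hr at 37 C.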
# Tau fluor cs: counter-screen for tau fibril formation inhibitors; tau K18 P301L (four-repeat tau fragment) Alexa594 fluorescence, heparin fibrillization; Potency, µM (titrated, usually from 57.7 µM); 0.93% of 280,000 active; AID 1463; also: nearly all actives have a fitted effect of over 55% in size
#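 Human K18 P301L tau (15 uM unlabeled plus 0.24 uM Alexa 594-labeled, final) in 100 mM sodium acetate pH 7 was mixed with compound and 20 uM heparin and incubated 6 hr at 37 C.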
# Coupling enz: counter-screen for Giardia aldolase inhibitors: coupling enzyme system; coupling enzyme system counterscreen, AmpLite Red fluorescence; activity change, negative = inhibition, % at 58.2 µM, hits read low; 0.67% of 290,000 active; AID 2472; in the data active = activity change below about -30%
#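 Counterscreen lacking aldolase: glyceraldehyde-3-phosphate coupling-enzyme reagent preincubated 10 min at RT with compound (at 57.5 uM final), then substrate/coupling system with AmpLite Red added; fluorescence read at 525/598 nm after 20 min RT.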
# Hits are given with their value; 0 = inactive; ? = inconclusive; - = not tested or not shown; [ ] = dose if it differs, or a comment. Unless noted, calls follow the shape of the dose curve; as a rule, active = well fitted curve in the direction sought with a large enough effect; inconclusive = small, poorly fitted or top-dose-only effect, or another doubt; inactive = no such curve, though single readings can be large; an effect the other way counts as inactive or inconclusive.
SMILES,USP1 inh,Tau FP inhib,Tau ThT inhib,Tau fluor cs,Coupling enz
CC1CCN(S(=O)(=O)c2ccc(NC(=O)c3ccccc3F)cc2)CC1,0,-,-,-,0
CCn1cc(S(=O)(=O)c2ccc(C)cc2C)c(=O)c2cc(F)c(N3CCCCC3)cc21,0,0,0,0,-
COc1ccc(C(=O)Nc2ccc3nc(N4CCC(C)CC4)cc(C)c3c2)cc1,0,0,?,5µM[quencher],-
O=C1C2=CC[C@@H]3C(=O)N(c4ccc(F)cc4F)C(=O)[C@H]3[C@H]2[C@H](O)[C@H]2O[C@H]12,-,?,4.5µM,0[11.6 µM],0
CN1CC=C2C(C#N)=C(N)C(C#N)(C#N)C(c3ccsc3)C2C1 (stereo not drawn),0,?,15.8µM,0,0
COc1cccc(CNC(=O)Cn2c(C)c3cnn(-c4ccccc4)c(=O)c3c2C)c1,0,0,0,0,-
CCOc1ccc(N2C(=O)CS/C2=C(\C(Cl)=C(Cl)Cl)[N+](=O)[O-])cc1,0,?,16µM,?,0
CCOC(=O)c1c(-c2cccc([N+](=O)[O-])c2)csc1N,0,0,?,22µM[quencher],0
COc1ccccc1N1C(=O)CC(N(O)c2ccccc2)C1=O (stereo not drawn),0,0,?,0,0
Cn1c(Oc2ccccc2)nc2c1c(=O)n(Cc1ccc(Cl)cc1Cl)c(=O)n2C,0,0,0,0,-
N#CC1=C(N)OC2=C(C(=O)CC(c3ccccc3)C2)C1c1ccc2c(c1)OCO2 (stereo not drawn),0,0,0,?,0
O=C1/C(=C/c2cccs2)SC(=S)N1c1cccc(O)c1,0,0,20µM,20µM[quencher],0
COc1cccc(-c2nc(SCC(=O)NC3CCCC3)c(-c3ccccc3)[nH]2)c1,0,?,0,25.1µM[quencher],-
COc1ccc(N=CC2=C(O)c3ccccc3C2=O)cc1,0,0,2.2µM,0,0
COc1ccc(OC(C)C(=O)NCc2nc(-c3ccc(Cl)cc3)no2)cc1 (stereo not drawn),0,0,0,0,-
Cc1ccccc1N=Cc1cccc(O)c1O,?,?,7.9µM,?,0
N=C1S/C(=C\c2ccco2)C(=O)N1c1nccs1,0,0,16µM,0,0
Cc1ccc(-c2nc(-c3cccs3)c(-c3cccs3)[nH]2)cc1,0,0,0,?,-
CCOC(=O)C1=C(C)N=c2s/c(=C/c3cccc([N+](=O)[O-])c3O)c(=O)n2C1c1ccc(OC)cc1OC (stereo not drawn),0,-,-,-,0
Cc1ccc(-c2onc3ccc(C=O)cc23)cc1,0,?,25µM,?,0
O=C(NCc1ccc(F)cc1)c1cc2c(=O)n3ccccc3nc2s1,0,0,0,0,-
Cc1ccc(NC(=O)Cn2c(=O)n(Cc3ccc4c(c3)OCO4)c(=O)c3ccc(C(=O)NC4CCCCC4)cc32)cc1,0,?,0,0,-
COc1ccc(C(=O)/C=C/c2ccccc2)c(OC)c1,0,0,?,0,0
CCN(CC)CCCNC(=O)c1nn(C)c2c1CSc1ccccc1-2,0,?,?,25.1µM[quencher],-
CCN(CC)CCOC(=O)c1ccc(NC(=O)Cn2ncc3c2-c2cc(C)ccc2OC3)cc1,0,0,0,0,-
SMILES,USP1 inh,Tau FP inhib,Tau ThT inhib,Tau fluor cs,Coupling enz
N#C/C(=C\c1ccccc1)C(=O)Nc1sc2c(c1C(N)=O)CCC2,0,0,1.4µM,0,-
Nc1ccccc1C(=O)NNc1c2ccccc2nc2ccccc12,0,0,5.6µM,13µM[quencher],0
CC(C)c1ccc(C2CC(=O)N3CN(Cc4ccco4)CSC3=C2C#N)cc1 (stereo not drawn),0,?,22µM,0,0
COC(=O)[C@H](COC(C)(C)C)NC(=O)O[C@@H]1C(=O)c2ccc(OC)cc2O[C@H]1c1ccc2c(c1)OCO2,-,0,0,0,0
CCOC(=O)N/N=C/c1ccc(N(CC)CC)cc1O,0,0,?,?,0
COc1ccccc1NC(=O)c1cc2ccccc2o/c1=N\O,0,0,?,0,0
Fc1ccc(-c2cnn3c(-c4cccs4)ccnc23)cc1,0,0,1.41µM,0,0
CC(C)(C)c1ccc(C(=O)Nc2sc3c(c2C(=O)O)CCC3)cc1,?,0,14.1µM,?,0
CCc1ccccc1NC(=O)CN(c1cc(C(F)(F)F)ccc1Cl)S(=O)(=O)c1ccccc1,0,0,0,0,-
COc1cccc(NC(=S)Nc2ccc(O)cc2)c1,?,?,17.8µM,?,0
CCC(=O)N1CCN(c2ccc(NC(=O)c3ccc([N+](=O)[O-])o3)cc2)CC1,0,0,3.2µM,0,0
CSc1ccc(/C=C/c2nc3ccccc3n2S(=O)(=O)c2ccc(Br)cc2)cc1,0,?,0,32µM[quencher],-
COC(=O)CC1c2cc(OC)c(OC)cc2CCN1C(=O)Nc1ccc(C)cc1Cl (stereo not drawn),0,0,0,0,-
CN1CCN(CCCNC(=O)c2cnn(-c3ccccc3)c2-n2cccc2)CC1,0,0,?,0,-
O=C(N/N=C/c1ccc(F)cc1)c1ccccc1,0,0,0,0,0
COc1ccc(NC(=O)CCS(=O)(=O)c2nc(-c3cccs3)cc(C(F)(F)F)n2)cc1,0,0,0,0,-
CC(C)c1ccc(/C=C/C(=O)N2CCCCCC2)cc1,0,0,?,0,0
O=C(Nc1cccc(C(=O)N2CCN(c3cccc(Cl)c3)CC2)c1)c1nsc2ccccc12,0,0,0,0,-
COc1ccc2nc(N=Nc3ccc(N(C)C)cc3)sc2c1,0,0,0.89µM,?,0
CC1CCCN(S(=O)(=O)c2ccc(NC(=O)c3nc(SC(C)C)ncc3Cl)cc2)C1 (stereo not drawn),0,0,?,?,-
CCOC(=O)N1C/C(=C\c2ccccc2)C(=O)/C(=C/c2ccccc2)C1,0,?,14µM,0,0
Cc1cc(C(=O)N/N=C/c2c(C)[nH]n(-c3ccccc3)c2=O)n[nH]1,0,-,-,-,0
CCOC(=O)c1c(C)c(-c2ccccc2)n(CC(=O)NCCc2ccc(C)cc2)c1C,?,0,0,0,-
COc1cc(/C=C2\S/C(=N/S(=O)(=O)c3ccccc3)NC2=O)c([N+](=O)[O-])cc1OC,0,?,14µM,?,0
O=C1C(C=Nc2ccccc2O)=C(O)c2ccccc21,0,0,?,0,0
SMILES,USP1 inh,Tau FP inhib,Tau ThT inhib,Tau fluor cs,Coupling enz
COc1cc(NC(=O)Cn2nc3c(cc2=O)CC(C)CC3)cc(OC)c1OC (stereo not drawn),0,0,0,0,-
CC1OC(Nc2cccc3ccccc23)C(O)C(O)C1O (stereo not drawn),22.4µM,0,0,0,0
NC(=O)CC(NC(=O)c1ccccc1)c1ccc(NCc2ccc(F)c(F)c2)c([N+](=O)[O-])c1 (stereo not drawn),0,-,-,-,0
Oc1ccc2ccccc2c1C=NCc1ccccc1,0,?,?,?,-32
COc1ccc(N2CCN(C(=O)c3cnc(N4CCOCC4)c4ccccc34)CC2)cc1,0,0,0,0,-
CO[C@@H]1COC(=O)[C@@H](CCSC)NC(=O)C/C=C\[C@@H](C)COC(=O)CCC[C@H]1C,-,0[11.6 µM],0[11.5 µM],0[11.6 µM],0

# Compound activity from PubChem.
